Pf Dd2 growth: Plasmodium falciparum Dd2 growth inhibition | P. falciparum Dd2 growth, SYBR Green, 72 h | Potency, µM (top dose mostly 28.9 µM), most hits filed as inhibitors | 120,000 compounds, 4.3% hits | AID 1347417; active means well fitted inhibition curve with a large enough effect; further: nearly all actives have a fitted effect of over 65% in size
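Infected erythrocytes (Dd2, 0.3% parasitemia, 2.5% hematocrit final) are added to compound in RPMI-1640/Albumax II medium, grown 72 h at 37C in low oxygen, then lysed with saponin/Triton-X containing SYBR Green and read by fluorescence.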
Each line names hits and unclear results; the compound was inactive in the other large screens. Many of the other results were omitted from the sample, so hits are more common in it than they were.

CCOc1ccc(NC(=O)NC(C)c2c(-n3cccc3)sc(C)c2C)cc1 (stereo not given)	none
CC(C)c1ccc(CC(=O)N2CCCc3ncc(C(=O)Nc4cccc(Cl)c4)cc32)cc1	Pf Dd2 growth 13µM
CCOc1ccc(NC(=O)N(Cc2cn(CC)c3ccccc23)C2CCCCCC2)cc1	Pf Dd2 growth 10µM
CN1CC(=O)N(c2ccccc2)Cc2c(NCCCc3ccccc3)ncnc21	Pf Dd2 growth 6.31µM
COc1ccc(OC)c(NC(=O)c2c(OC)cc(=O)n3c2CCCC3)c1	none
O=C(Cc1cccc(F)c1)NC1CCN(c2cc(-c3ccc(F)cc3)[nH]n2)C1 (stereo not given)	Pf Dd2 growth 6.3µM
O=C(Nc1ccc(C(F)(F)F)cc1)N1CCCC(Cn2c(C3CC3)nc3cccnc32)C1 (stereo not given)	none
CSc1cccc(NC(=O)O[C@@H]2CC[C@]3(C)C(CC[C@@H](O)[C@H]3CC(=O)NCc3ccccc3)[C@]2(C)CO)c1 (stereo not given in full)	Pf Dd2 growth 11.2µM
Cc1ccc(-c2nnc(C3CN(C(=O)CC4CCCCC4)CC34CCOCC4)o2)cc1 (stereo not given)	none
Cn1ccnc1CN1CCC2(CC1)OC(=O)N(Cc1cccnc1)C2(C)c1ccccc1 (stereo not given)	none
Cc1cc(C)cc(C(=O)NC2CCN(c3cc(-c4ccccc4)[nH]n3)C2)c1 (stereo not given)	none
CCC(=O)N1CCc2c(C(=O)NCc3cccc(F)c3)cccc21	none
COCCN1C(=O)c2ccccc2C(C(=O)Nc2ccc(OC)c(Cl)c2)C12CCCC2 (stereo not given)	none
CN1CC(=O)N(c2ccccc2)Cc2c(NCc3ccc(F)cc3)ncnc21	none
Clc1ccccc1C1(c2ccnc(NCc3ccccc3)n2)CCNCC1	Pf Dd2 growth 4.5µM
COc1ccc(CN2CCN(Cc3cc(=O)oc4cc(C)ccc34)CC2)c(OC)c1OC	none
CC(C)c1ccc(CC(=O)N2CCCc3ncc(C(=O)NCc4ccccc4)cc32)cc1	none
Cc1nn(-c2ccc(C(F)(F)F)cc2)c(C)c1[C@@H]1C=C[C@@H](NC(=O)COc2ccccc2)C1	none
CC(C)C12CN3CC(C(C)C)(CN(C1)C3c1ccc(Cl)cc1)C2=O (stereo not given)	none
CN(C)C(=O)c1ccc(-c2cc(NC3CCCC3)nc3[nH]ccc23)o1	Pf Dd2 growth 8.9µM
O=[S+]([O-])(Nc1cccnc1)c1ccc2c(c1)OCCN(Cc1ccccc1F)C2	none
O=C1NCCC[C@@H]1NC(=O)[C@@H]1CN(C(=O)c2cccc(F)c2)CCN1C(=O)c1cccc(F)c1	none
O=C(N[C@H]1CCN2C(=O)c3ccc(Cl)cc3NC(=O)[C@H]12)C1CCCC1	none
O=C(NCCc1csc(-c2ccncc2)n1)C1CNCCO1 (stereo not given)	none
Cc1noc(C)c1CC(=O)N1CCC2(CC1)CN([S+](C)(=O)[O-])Cc1ccccc1O2	none
CN1CCN(c2ccc(C(=O)N3CCC(n4cnnc4)CC3)cc2)CC1	none
Cc1[nH]c2ccccc2c1SCCNC(=O)c1ccc(F)cc1	none
Cc1cccc(O[C@H]2COCCN(C(=O)c3cc(C)nn3C)C2)n1	none
O=C(Cc1cccc(F)c1)NC1CCN(C(=O)N2CC3CC(C2)[C@H]2CCCC(=O)N2C3)CC1 (stereo not given in full)	none
NC(=O)C1(C(=O)N2CCC3(CC2)CC(=O)N(C/C=C/c2ccccc2)C3)CC1	none
COCC(=O)N[C@@H]1CN(Cc2cccc(OC)c2OC)C[C@H]1CO	none
COc1cccc(-c2cc(CC3(O)CCN(c4nnc(C)o4)CC3)on2)c1	none
Cc1ccc(Cn2c(C(=O)O)c(CNCc3ccc(OC(C)C)cc3)c3ccc(C)cc32)cc1	Pf Dd2 growth 11µM
CN(C)CCNC(=O)c1cc2n(n1)CCCN(C(=O)[C@@H]1CCCN1)C2	none
COc1ccc(CN2CCCCC23Cc2ccccc2CNC3=O)cc1OC (stereo not given)	none
CC(C)Cc1cnc(-c2ccccc2)[nH]1	Pf Dd2 growth 16µM
CCOC(=O)c1ccccc1NC(=O)Cn1c2ncccc2c(=O)n1-c1ccccc1	none
Cc1ccc2c(CNCC(C)c3ccccc3)c(C(=O)O)n(Cc3ccccc3C)c2c1 (stereo not given)	none
COc1ccc(C2CC(=O)c3c([nH]c(C(=O)OCc4ccccc4)c3C)C2)cc1OC (stereo not given)	none
F[C@@H]1CN(Cc2ccc3c(c2)OCCO3)C[C@@H]1OCc1nc2ccccc2[nH]1	none
COc1cccc(CC(=O)N2CC(F)(F)C[C@H]2c2nc(C)no2)c1	none
Cc1cc(-c2cc3c(nc2-c2ccccc2)nc(C(=O)NC2CCN(C)CC2)n3C)ccn1	Pf Dd2 growth 6.3µM
COc1ccc(S(=O)(=O)N2Cc3ccccc3CC2C(=O)Nc2cccc(C)c2)cc1OC (stereo not given)	none
COCCOC1CCOC2(CCN(C(=O)c3ccccc3)CC2)C1 (stereo not given)	none
CC1=C(C(N)=O)C(c2ccccc2F)n2nc(-c3ccc(Cl)cc3)nc2N1 (stereo not given)	none
COc1ccc(NC(=O)c2nnn(-c3ccc(C(C)C)cc3)c2C)c(OC)c1	none
CSc1ccc(-c2ccc3c(c2)C(=O)N2CCN(C(=O)CCC(=O)O)C[C@H]2C(=O)N3)cc1	none
Cn1cc(CN2CCOc3cc([S+](=O)([O-])Nc4cccnc4)ccc3C2)cn1	none
CC1=C[C@@H](CNC(=O)NC2CCCCC2)[C@H](C(C)C)C[C@H]1Cc1nc2ccc(C)cc2[nH]1	none
Cc1cc(C(F)(F)F)n2ncc(C(=O)N3C[C@@H](C)[C@](O)(C4CCC4)C3)c2n1	Pf Dd2 growth 14µM
Cc1ccc(S(=O)(=O)Nc2cccn3nc(C4CCC4)nc23)cc1	none
COc1ccc(Cn2ccc3nc(C)c(C(=O)Nc4ccc(F)cc4)cc3c2=O)cc1	none
Cc1ccc(N(CC(O)Cn2c3ccccc3c3ccccc32)S(=O)(=O)c2ccc(F)cc2)cc1 (stereo not given)	Pf Dd2 growth 13µM
O=C(c1n[nH]c2c1CCCC2)N1CCC2(CC1)NC(=O)N(c1ccccc1)N2	Pf Dd2 growth 3.2µM
Cc1cc2nc3n(c(=O)c2n1CC(=O)Nc1ccc2c(c1)OCCO2)CCCCC3	none
CCN1c2cc(C(=O)Nc3ccc(C)c(C)c3)ccc2C(=O)N2CCCCC21 (stereo not given)	none
O=C(c1ccc(Cl)cc1)N1CCC(OC2CCN(Cc3cccnc3)CC2)CC1	none
c1ccc(-c2cnc(Nc3ccc(N4CCOCC4)cc3)c3c2CCO3)nc1	none
Cc1nc(CN2CCOc3c(O)cc(-c4nc5ccccc5s4)cc3C2)no1	none
Cc1cnc(-c2ccccc2)n1CCN	none
O=C1CCN(S(=O)(=O)c2ccccc2)CCCN(C(=O)Cc2ccccc2)CCN1	none
CCNC(=O)N(C1CC1)C1CCOC2(CCN(C(=O)NCc3ccccc3)CC2)C1 (stereo not given)	none
CCCCC(=O)N1CC(=O)Nc2ccc(F)cc2C1c1ccc(F)cc1 (stereo not given)	Pf Dd2 growth 7.94µM
O=C(NC1CCc2n[nH]c(=O)n2CC1)c1ccc(Br)o1 (stereo not given)	none
Cc1cccc(N2CCN(C(=O)C3CCN(C(=O)C4CC4)CC3)CC2)n1	none
Cc1c(CCNC(=O)Cc2ccc(F)cc2)sc2nc(-c3ccc(F)cc3)nn12	none
CCOC(=O)c1c(C)[nH]c(C)c1S(=O)(=O)N1CCCC(C(=O)N2CCN(c3cccc(C)c3C)CC2)C1 (stereo not given)	Pf Dd2 growth 0.562µM
Cc1cccc(C)c1NC(=O)C1CCCN1S(=O)(=O)c1cccc2nsnc12 (stereo not given)	none
Cc1ccc(CNC(=O)CCc2cn(Cc3ccc(C)cc3)c3ccccc23)cc1	none
